Measurements: PMC5540273 (PLoS ONE, 2017)

What was measured:
Conditions in all cases: concentration: 1 μM, replicates: in singlicate; n = 1
BMPR1A = test system: BMPR1A
BMPR1B = test system: BMPR1B
BMPR2 = test system: BMPR2
BMX = test system: BMX
BRAF = test system: BRAF
BRK = test system: T1, BRK
T1 construct: gene PTK6

BRSK1 = test system: BRSK1
BRSK2 = test system: BRSK2
BTK = test system: BTK
BUB1 = test system: BUB1
CAMK1B = test system: CAMK1B
CAMK1D = test system: CAMK1D
CAMK1G = test system: CAMK1G
CAMK1 = test system: CAMK1
CAMK2A = test system: CAMK2A
CAMK2B = test system: CAMK2B
CAMK2D = test system: CAMK2D
CAMK2G = test system: CAMK2G
CAMK4 = test system: CAMK4
CAMKK1 = test system: CAMKK1
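Note: KINOMEscan kinase panel screen.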

| SMILES | %Inh (BMPR1A) [%] | %Inh (BMPR1B) [%] | %Inh (BMPR2) [%] | %Inh (BMX) [%] | %Inh (BRAF) [%] | %Inh (BRK) [%] | %Inh (BRSK1) [%] | %Inh (BRSK2) [%] | %Inh (BTK) [%] | %Inh (BUB1) [%] | %Inh (CAMK1B) [%] | %Inh (CAMK1D) [%] | %Inh (CAMK1G) [%] | %Inh (CAMK1) [%] | %Inh (CAMK2A) [%] | %Inh (CAMK2B) [%] | %Inh (CAMK2D) [%] | %Inh (CAMK2G) [%] | %Inh (CAMK4) [%] | %Inh (CAMKK1) [%] |
| --- | --- | --- | --- | --- | --- | --- | --- | --- | --- | --- | --- | --- | --- | --- | --- | --- | --- | --- | --- | --- |
| Cn1ccc2ncnc(Oc3cccc(C(=O)Nc4ccccc4)c3)c21 | 5 | 13 | 14 | 0 | 0 | 15 | 0 | 0 | 0 | 8 | 12 | 0 | 17 | 29 | 1 | 0 | 20 | 19 | 0 | 20 |
| Fc1cccc(COc2nnc(-c3ccc4c(c3)CCO4)o2)c1 | 0 | 6 | 18 | 0 | 0 | 0 | 0 | 6 | 17 | 20 | 0 | 0 | 12 | 18 | 0 | 6 | 0 | 7 | 0 | 8 |
| Cc1cccc(-c2nc(Nc3ccc4[nH]ncc4c3)c3ccccc3n2)n1 [GW857175] | 60 | 34 | 18 | 15 | 16 | 2 | 0 | 0 | 10 | 65 | 0 | 0 | 0 | 0 | 15 | 3 | 0 | 0 | 0 | 0 |
| Cc1ccc(NC(=O)Nc2cccc(Cl)c2)cc1-c1ccc(C(=O)Nc2ccncc2)cc1 [GSK1398468] | 0 | 0 | 0 | 0 | 67 | 13 | 100 | 9 | 0 | 53 | 28 | 13 | 0 | 7 | 0 | 0 | 7 | 27 | 0 | 0 |
| Nc1ncnc2[nH]c(-c3ccccc3)nc12 [AH5015] | 0 | 0 | 0 | 20 | 6 | 16 | 1 | 0 | 1 | 38 | 29 | 13 | 0 | 0 | 0 | 0 | 0 | 0 | 0 | 0 |
| Cc1cccc(-c2nc(C)cc(Nc3ccncc3)n2)n1 [GSK257997] | 14 | 0 | 2 | 27 | 0 | 2 | 0 | 0 | 0 | 9 | 12 | 14 | 99.4 | 10 | 0 | 0 | 94.2 | 12 | 0 | 0 |
